According to the supplement of paper PMC11001985:
A number with no mark means an inactive call.

What follows are targets tested with C#CCNC(=O)CCSSCCC(=O)NCCc1ccc(C=O)c(C=O)c1 (assay: lysine labeling ratio R10:1 (500 µM / 50 µM probe), SILAC-ABPP in living cells; higher = lower intrinsic lysine reactivity toward the probe, active = 2 or less). Settings: HeLa; probe concentrations 500 vs 50 µM.
How it was run: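 R, given per lysine, is the filtered median high-probe/low-probe MS1 peptide ratio, with the median then taken across forward and reverse replicates. Cells were living SILAC light and heavy HeLa cells in PBS at room temperature, labelled with 50 µM or 500 µM of an alkyne-tagged, disulfide-linked lysine probe. The ceiling applied is 20.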

UniProt P55285, sequence (P55285 whole entry): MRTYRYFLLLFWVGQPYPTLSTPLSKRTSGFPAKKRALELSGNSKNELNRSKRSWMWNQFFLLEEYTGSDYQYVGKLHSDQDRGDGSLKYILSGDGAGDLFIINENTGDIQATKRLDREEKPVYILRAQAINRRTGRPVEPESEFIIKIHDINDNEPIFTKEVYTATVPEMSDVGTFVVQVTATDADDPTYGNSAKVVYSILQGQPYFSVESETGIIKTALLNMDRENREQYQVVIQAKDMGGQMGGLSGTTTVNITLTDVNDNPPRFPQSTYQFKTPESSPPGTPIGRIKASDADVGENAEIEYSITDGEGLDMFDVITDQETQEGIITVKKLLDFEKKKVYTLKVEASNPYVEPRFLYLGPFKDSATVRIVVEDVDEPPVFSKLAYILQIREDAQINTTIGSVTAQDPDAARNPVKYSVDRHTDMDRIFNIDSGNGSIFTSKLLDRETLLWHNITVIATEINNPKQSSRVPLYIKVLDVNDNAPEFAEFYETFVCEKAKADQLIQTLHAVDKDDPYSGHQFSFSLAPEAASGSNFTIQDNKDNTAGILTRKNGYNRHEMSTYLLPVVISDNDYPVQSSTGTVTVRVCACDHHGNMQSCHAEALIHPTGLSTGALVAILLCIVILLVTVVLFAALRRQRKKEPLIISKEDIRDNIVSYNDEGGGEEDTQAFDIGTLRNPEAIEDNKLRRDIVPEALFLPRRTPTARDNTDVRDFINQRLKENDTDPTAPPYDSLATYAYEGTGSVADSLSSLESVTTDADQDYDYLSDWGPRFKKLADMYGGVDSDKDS
UniProt Q8WUM4, sequence (Q8WUM4 whole entry): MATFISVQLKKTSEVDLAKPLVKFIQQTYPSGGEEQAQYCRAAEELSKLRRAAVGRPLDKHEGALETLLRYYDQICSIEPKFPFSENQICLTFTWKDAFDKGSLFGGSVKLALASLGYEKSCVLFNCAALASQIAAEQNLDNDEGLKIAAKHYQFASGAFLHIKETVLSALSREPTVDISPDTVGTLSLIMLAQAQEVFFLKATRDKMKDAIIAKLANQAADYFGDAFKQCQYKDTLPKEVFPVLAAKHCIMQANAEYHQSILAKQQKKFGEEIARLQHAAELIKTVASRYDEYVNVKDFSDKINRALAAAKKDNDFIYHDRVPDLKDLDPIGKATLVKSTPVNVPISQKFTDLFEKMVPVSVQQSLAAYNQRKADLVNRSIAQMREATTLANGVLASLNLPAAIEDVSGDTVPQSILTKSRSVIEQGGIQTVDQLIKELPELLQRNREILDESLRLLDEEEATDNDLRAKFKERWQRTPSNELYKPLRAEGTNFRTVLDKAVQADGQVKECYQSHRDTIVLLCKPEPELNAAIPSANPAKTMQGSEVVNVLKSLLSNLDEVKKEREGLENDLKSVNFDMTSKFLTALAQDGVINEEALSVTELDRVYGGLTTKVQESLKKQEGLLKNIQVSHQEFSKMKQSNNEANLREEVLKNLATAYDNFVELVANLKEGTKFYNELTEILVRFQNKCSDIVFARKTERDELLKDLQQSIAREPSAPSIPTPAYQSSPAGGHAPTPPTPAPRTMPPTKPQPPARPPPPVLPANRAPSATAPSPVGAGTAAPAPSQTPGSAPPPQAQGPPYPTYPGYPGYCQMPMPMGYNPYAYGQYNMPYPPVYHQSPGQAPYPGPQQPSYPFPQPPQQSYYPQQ
UniProt P17301, sequence (P17301 whole entry): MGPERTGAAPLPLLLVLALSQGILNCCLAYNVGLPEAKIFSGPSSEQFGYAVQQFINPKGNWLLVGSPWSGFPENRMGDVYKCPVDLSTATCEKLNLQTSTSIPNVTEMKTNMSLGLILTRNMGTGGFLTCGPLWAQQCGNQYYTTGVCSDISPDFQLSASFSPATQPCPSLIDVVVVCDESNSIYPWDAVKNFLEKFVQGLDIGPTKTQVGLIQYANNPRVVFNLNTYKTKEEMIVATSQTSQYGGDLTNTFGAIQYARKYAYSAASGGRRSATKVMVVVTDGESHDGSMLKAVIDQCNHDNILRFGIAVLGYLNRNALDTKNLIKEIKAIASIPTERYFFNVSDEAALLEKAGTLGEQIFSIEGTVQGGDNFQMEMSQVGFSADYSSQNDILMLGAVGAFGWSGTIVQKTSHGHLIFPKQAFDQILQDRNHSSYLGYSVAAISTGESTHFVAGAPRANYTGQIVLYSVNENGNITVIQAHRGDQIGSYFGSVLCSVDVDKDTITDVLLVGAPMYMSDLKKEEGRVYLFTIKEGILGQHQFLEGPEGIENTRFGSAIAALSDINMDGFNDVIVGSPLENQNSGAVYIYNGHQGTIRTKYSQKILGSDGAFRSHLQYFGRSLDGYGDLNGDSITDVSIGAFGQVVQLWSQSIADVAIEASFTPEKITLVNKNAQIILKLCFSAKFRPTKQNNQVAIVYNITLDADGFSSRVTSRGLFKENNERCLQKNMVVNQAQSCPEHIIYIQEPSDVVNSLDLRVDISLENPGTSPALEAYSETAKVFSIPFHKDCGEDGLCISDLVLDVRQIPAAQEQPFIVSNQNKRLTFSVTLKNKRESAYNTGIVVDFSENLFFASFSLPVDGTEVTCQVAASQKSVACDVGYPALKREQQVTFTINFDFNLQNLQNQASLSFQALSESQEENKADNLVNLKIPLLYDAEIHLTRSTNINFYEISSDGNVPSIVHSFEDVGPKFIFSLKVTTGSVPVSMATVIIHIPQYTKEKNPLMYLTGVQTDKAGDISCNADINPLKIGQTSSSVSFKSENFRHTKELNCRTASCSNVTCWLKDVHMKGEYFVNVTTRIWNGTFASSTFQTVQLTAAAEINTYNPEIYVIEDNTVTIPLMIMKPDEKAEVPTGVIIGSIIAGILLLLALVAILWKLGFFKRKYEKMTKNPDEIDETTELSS
UniProt O00469, sequence (O00469 whole entry): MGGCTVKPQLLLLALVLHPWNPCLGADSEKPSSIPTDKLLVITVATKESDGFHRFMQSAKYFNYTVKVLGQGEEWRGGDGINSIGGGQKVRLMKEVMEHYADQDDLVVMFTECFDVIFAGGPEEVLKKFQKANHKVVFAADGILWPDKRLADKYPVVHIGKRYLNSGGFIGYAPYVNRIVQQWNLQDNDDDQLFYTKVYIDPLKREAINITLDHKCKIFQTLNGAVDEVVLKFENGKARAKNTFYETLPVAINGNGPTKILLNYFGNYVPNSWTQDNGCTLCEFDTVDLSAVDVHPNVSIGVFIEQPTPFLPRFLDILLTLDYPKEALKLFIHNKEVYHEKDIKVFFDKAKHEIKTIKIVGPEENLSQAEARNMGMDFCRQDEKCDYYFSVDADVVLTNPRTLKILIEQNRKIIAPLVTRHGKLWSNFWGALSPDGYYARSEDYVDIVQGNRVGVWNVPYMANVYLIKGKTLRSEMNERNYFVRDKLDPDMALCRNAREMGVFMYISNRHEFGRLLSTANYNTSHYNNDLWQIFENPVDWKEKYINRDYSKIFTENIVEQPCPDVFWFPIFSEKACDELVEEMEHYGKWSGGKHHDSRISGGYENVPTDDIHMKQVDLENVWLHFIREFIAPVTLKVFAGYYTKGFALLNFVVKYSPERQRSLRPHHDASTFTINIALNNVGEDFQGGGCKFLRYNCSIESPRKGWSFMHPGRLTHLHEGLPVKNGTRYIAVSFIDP
UniProt Q32P28, sequence (Q32P28 whole entry): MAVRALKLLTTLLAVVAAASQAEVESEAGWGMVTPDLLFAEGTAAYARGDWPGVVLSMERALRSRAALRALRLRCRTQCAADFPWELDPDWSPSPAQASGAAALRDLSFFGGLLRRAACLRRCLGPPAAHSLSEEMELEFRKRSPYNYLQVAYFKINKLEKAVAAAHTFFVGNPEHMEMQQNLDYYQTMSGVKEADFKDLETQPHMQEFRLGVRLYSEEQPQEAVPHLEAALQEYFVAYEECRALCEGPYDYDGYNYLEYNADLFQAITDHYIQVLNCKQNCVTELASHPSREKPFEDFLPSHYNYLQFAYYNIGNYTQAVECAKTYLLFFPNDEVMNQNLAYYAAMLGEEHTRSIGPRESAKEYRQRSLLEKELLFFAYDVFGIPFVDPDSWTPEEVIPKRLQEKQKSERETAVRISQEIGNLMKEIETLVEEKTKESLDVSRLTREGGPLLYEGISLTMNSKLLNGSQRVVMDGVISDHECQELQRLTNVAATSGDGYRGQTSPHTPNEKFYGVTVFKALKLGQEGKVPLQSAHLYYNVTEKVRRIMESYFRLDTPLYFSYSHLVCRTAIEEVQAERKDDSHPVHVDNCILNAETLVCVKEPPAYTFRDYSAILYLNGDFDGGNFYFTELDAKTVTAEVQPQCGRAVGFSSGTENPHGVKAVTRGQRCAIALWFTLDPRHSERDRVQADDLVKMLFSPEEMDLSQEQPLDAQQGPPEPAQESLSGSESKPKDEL
UniProt P34741, sequence (P34741 whole entry): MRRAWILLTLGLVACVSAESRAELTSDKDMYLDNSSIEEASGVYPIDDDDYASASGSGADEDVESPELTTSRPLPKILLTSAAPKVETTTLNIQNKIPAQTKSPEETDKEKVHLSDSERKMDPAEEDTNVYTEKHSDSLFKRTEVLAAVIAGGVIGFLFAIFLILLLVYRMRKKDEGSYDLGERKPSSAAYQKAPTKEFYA
UniProt P68366, sequence (P68366 whole entry): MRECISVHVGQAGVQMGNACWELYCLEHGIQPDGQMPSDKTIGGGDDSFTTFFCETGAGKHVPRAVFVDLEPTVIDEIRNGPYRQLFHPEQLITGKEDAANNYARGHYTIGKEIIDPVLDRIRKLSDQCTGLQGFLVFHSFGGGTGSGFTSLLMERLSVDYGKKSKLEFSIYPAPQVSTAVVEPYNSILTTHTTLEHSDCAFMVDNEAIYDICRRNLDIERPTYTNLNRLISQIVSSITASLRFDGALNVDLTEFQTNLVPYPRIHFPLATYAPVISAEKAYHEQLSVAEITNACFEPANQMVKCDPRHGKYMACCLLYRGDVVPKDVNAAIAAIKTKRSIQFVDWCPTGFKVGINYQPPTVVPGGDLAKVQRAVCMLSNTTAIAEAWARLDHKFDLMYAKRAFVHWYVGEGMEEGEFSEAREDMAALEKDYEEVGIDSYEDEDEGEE

| Target | lysine labeling ratio R10:1 |
| --- | --- |
| ORMDL3 (lysine site: K79) (UniProt Q8N138) | 5.16 |
| ITGA2 (lysine site: K261) (UniProt P17301) | 1.26 (active) |
| FBLN1 (lysine site: K187) (UniProt P23142) | 2.05 |
| PPIB (lysine site: K116) (UniProt P23284) | 6.61 |
| UniProt P62805 (lysine site: K92) | 7.01 |
| UniProt Q14574 (lysine site: K662) | 1.83 (active) |
| UniProt Q12884 (lysine site: K258) | 3.81 |
| PDCD6IP (lysine site: K48) (UniProt Q8WUM4) | 2.93 |
| FASN (lysine site: K1704) (UniProt P49327) | 2.46 |
| UniProt Q8WXI7 (lysine site: K12412) | 1.99 (active) |
| DDX5 (lysine site: K523) (UniProt P17844) | 4.4 |
| PDIA4 (lysine site: K366) (UniProt P13667) | 1.22 (active) |
| FZD5 (lysine site: K113) (UniProt Q13467) | 1.57 (active) |
| APOA4 (lysine site: K79) (UniProt P06727) | 1.22 (active) |
| UniProt P55285 (lysine site: K365) | 0.61 (active) |
| G6PD (lysine site: K497) (UniProt P11413) | 3.47 |
| UniProt P55285 (lysine site: K121) | 4.12 |
| PRDX5 (lysine site: K146) (UniProt P30044) | 1.62 (active) |
| ITGA2 (lysine site: K603) (UniProt P17301) | 1.54 (active) |
| UniProt P68366 (lysine site: K112) | 2.82 |

| Target | lysine labeling ratio R10:1 |
| --- | --- |
| UniProt Q00341 (lysine site: K494) | 2.15 |
| LRP1 (lysine site: K3988) (UniProt Q07954) | 4.67 |
| UniProt Q15149 (lysine site: K1725) | 1.57 (active) |
| SDC2 (lysine site: K134) (UniProt P34741) | 3.52 |
| TLN1 (lysine site: K1221) (UniProt Q9Y490) | 1.89 (active) |
| CEP250 (lysine site: K1048) (UniProt Q9BV73) | 7.19 |
| UniProt Q99623 (lysine site: K200) | 2.34 |
| ITGA6 (lysine site: K569) (UniProt P23229) | 2.54 |
| PDCD6IP (lysine site: K313) (UniProt Q8WUM4) | 2.29 |
| PLOD2 (lysine site: K486) (UniProt O00469) | 2.27 |
| HNRNPM (lysine site: K239) (UniProt P52272) | 1.67 (active) |
| PLOD2 (lysine site: K593) (UniProt O00469) | 1.21 (active) |
| MYH9 (lysine site: K1024) (UniProt P35579) | 1.84 (active) |
| CTTN (lysine site: K272) (UniProt Q14247) | 1.57 (active) |
| SPTBN1 (lysine site: K1459) (UniProt Q01082) | 0.588 (active) |
| UniProt Q32P28 (lysine site: K363) | 4.24 |
| FN1 (lysine site: K486) (UniProt P02751) | 2.59 |
| FLNA (lysine site: K1164) (UniProt P21333) | 1.16 (active) |
| DNAJB1 (lysine site: K21) (UniProt P25685) | 1 (active) |
| ROBO1 (lysine site: K237) (UniProt Q9Y6N7) | 3.22 |
